Data taken from PubChem BioAssay (NCATS).
Inconclusive results are not listed. Activity calls are given as the source filed them. Unless noted, calls follow the shape of the dose curve; as a rule, active = well fitted curve in the direction sought with a large enough effect in the repeat runs; inconclusive = weak or mixed curves; inactive = no such curve, though single readings can be large; an effect the other way counts as inactive or inconclusive.

What was measured:
[1] = target: Cytochrome P450 2D6 (Homo sapiens) (UniProt P10635); assay: Cytochrome P450 family 2 subfamily D member 6 (CYP2D6) small molecule antagonists: luciferase biochemical (cell-free) qHTS assay (AID 1645840); also: nearly all actives have a fitted effect of over 55% in size; also: potency is read from the fitted curve at half-maximal effect
Chain of Cytochrome P450 2D6 (Homo sapiens) (P10635 whole entry, looked up): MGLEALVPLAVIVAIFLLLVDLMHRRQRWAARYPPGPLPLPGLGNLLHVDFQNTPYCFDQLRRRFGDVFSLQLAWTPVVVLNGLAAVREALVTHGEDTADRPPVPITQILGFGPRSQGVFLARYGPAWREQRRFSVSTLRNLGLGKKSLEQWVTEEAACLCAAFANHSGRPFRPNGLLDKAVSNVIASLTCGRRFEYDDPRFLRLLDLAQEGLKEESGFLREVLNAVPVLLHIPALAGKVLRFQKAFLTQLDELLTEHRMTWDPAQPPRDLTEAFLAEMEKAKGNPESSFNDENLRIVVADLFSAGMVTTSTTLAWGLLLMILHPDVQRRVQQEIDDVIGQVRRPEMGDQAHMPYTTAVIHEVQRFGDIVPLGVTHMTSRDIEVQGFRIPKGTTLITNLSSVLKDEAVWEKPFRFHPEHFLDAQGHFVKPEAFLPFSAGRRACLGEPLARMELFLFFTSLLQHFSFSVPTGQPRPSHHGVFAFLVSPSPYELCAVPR
Procedure, shortened: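 P450-Glo CYP2D6 system: proluciferin substrate converted by enzyme to luciferin, read by luminescence proportional to activity. Enzyme-substrate mix with compound 10 min at room temperature, then NADPH regeneration 1 h before detection reagent.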

[2] = target: Cytochrome P450 2C9 (Homo sapiens) (UniProt P11712); assay: Cytochrome P450 family 2 subfamily C member 9 (CYP2C9) small molecule antagonists: luciferase biochemical (cell-free) qHTS assay (AID 1645842); also: nearly all actives have a fitted effect of over 55% in size; also: potency is read from the fitted curve at half-maximal effect
Chain of Cytochrome P450 2C9 (Homo sapiens) (P11712 whole entry, looked up): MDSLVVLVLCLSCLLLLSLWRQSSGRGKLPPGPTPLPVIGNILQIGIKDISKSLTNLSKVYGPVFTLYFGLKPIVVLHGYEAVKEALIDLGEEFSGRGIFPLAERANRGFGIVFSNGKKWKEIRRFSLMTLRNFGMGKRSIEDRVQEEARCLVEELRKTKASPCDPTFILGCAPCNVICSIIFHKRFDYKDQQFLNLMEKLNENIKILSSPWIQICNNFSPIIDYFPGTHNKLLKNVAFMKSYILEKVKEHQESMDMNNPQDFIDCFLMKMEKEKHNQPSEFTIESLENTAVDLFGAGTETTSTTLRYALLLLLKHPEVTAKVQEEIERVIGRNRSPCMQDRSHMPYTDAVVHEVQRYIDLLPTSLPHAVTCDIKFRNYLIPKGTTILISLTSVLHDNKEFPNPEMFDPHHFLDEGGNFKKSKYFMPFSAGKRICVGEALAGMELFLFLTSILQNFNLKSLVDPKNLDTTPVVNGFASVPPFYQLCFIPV
Procedure, shortened: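 P450-Glo CYP2C9 system: proluciferin substrate with enzyme in mix containing 0.4% BSA, 10 min at room temperature, then NADPH regeneration solution added and incubated 1 h at 37C. Detection reagent stopped reaction; luminescence read after 20 min as RLU.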

[3] = target: Rap guanine nucleotide exchange factor 3 (Homo sapiens) (UniProt O95398); assay: Confirmatory qHTS for antagonist of cAMP-regulated guanine nucleotide exchange factor 3 (EPAC1) (AID 1645880; active = well fitted curve in the direction sought with a large enough effect; an effect the other way counts as inactive or inconclusive; also: nearly all actives have a fitted effect of over 55% in size; also: potency is read from the fitted curve at half-maximal effect)
Chain of Rap guanine nucleotide exchange factor 3 (Homo sapiens) (O95398 whole entry, looked up): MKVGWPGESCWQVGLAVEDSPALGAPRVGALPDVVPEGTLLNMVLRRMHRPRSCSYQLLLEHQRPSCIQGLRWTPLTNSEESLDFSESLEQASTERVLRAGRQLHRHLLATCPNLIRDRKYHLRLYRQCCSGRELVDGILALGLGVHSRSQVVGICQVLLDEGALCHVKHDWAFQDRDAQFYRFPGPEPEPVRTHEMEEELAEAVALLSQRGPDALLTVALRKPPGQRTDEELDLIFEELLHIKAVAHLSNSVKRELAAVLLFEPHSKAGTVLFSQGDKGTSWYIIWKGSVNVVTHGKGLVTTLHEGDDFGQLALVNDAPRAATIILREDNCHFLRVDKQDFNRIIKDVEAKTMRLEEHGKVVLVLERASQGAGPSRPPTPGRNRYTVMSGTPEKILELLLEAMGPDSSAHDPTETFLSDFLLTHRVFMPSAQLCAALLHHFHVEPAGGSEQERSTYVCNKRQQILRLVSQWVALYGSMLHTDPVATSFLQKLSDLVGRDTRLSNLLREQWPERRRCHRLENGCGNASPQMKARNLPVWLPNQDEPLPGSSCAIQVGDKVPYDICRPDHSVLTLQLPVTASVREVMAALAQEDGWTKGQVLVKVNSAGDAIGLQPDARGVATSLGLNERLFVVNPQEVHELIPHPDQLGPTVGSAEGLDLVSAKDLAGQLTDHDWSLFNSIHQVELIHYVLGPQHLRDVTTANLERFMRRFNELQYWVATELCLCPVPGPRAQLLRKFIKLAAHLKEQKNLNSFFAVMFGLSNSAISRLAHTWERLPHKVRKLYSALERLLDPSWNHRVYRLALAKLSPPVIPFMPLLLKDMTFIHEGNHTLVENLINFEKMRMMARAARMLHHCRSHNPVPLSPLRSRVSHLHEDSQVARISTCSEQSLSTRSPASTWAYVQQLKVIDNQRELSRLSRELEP
Procedure, shortened: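 Released BODIPY-GDP fluoresces less than Rap1-bound BODIPY-GDP; the signal is followed at 480/540 nm at 5-min intervals over 30 min, after 5 min at room temperature. Reactions contain 100 nM EPAC1, 250 nM RAP1B-BODIPY-GDP and 50 uM GDP; results are normalized to ATA and DMSO.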

[4] = target: Rap guanine nucleotide exchange factor 3 (Homo sapiens) (UniProt O95398); assay: Confirmatory qHTS for agonist of cAMP-regulated guanine nucleotide exchange factor 3 (EPAC1) (AID 1645881; active = well fitted curve in the direction sought with a large enough effect; an effect the other way counts as inactive or inconclusive; also: nearly all actives have a fitted effect of over 75% in size; also: potency is read from the fitted curve at half-maximal effect)
[5] = target: Rap guanine nucleotide exchange factor 4 (Homo sapiens) (UniProt Q8WZA2); assay: Confirmatory qHTS for agonist of cAMP-regulated guanine nucleotide exchange factor 4 (EPAC2) (AID 1645884; active = well fitted curve in the direction sought with a large enough effect; an effect the other way counts as inactive or inconclusive;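 also: nucleotide exchange releases bodipy-GDP from Rap1 and this lowers its fluorescence; nearly all actives have a fitted effect of over 65% in size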)
Chain of Rap guanine nucleotide exchange factor 4 (Homo sapiens) (Q8WZA2 whole entry, looked up): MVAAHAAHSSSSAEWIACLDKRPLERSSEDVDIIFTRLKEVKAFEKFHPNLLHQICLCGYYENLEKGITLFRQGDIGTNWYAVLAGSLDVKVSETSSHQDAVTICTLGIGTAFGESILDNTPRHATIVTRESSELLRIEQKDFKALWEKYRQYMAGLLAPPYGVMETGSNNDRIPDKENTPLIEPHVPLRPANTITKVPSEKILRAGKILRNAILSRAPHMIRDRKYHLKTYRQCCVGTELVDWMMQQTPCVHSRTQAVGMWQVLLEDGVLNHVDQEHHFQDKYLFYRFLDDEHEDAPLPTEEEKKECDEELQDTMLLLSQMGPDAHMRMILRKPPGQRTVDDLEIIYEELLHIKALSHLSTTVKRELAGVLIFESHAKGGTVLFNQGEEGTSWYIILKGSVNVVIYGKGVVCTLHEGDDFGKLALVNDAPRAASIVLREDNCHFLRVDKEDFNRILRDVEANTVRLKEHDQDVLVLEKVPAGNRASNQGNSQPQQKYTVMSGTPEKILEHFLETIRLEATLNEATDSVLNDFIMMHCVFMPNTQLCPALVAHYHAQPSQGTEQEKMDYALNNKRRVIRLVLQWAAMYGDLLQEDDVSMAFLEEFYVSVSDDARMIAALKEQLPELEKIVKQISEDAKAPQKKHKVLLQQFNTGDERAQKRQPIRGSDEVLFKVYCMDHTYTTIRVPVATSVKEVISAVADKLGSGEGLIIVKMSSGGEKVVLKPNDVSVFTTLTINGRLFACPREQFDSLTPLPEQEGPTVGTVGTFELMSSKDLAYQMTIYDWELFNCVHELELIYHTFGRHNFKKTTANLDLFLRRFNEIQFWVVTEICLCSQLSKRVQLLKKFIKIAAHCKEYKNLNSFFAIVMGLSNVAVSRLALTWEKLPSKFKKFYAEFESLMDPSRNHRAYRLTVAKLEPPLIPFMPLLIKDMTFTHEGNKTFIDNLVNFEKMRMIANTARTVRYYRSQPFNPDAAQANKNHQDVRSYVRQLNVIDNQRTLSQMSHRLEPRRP

[6] = target: Rap guanine nucleotide exchange factor 4 (Homo sapiens) (UniProt Q8WZA2); assay: Confirmatory qHTS for antagonist of cAMP-regulated guanine nucleotide exchange factor 4 (EPAC2) (AID 1645885; active = well fitted curve in the direction sought with a large enough effect; an effect the other way counts as inactive or inconclusive; also: nearly all actives have a fitted effect of over 25% in size; also: potency is read from the fitted curve at half-maximal effect)
[7] = target: Rap guanine nucleotide exchange factor 3 (Homo sapiens) (UniProt O95398); assay: Counterscreen qHTS for antagonist of cAMP-regulated guanine nucleotide exchange factor 3 (EPAC1) (AID 1645888; active = well fitted curve in the direction sought with a large enough effect; an effect the other way counts as inactive or inconclusive)
Procedure, shortened: (§1)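 Rap1B-BODIPY-GDP 250 nM + GDP 50 uM; cpds 7-pt, final 9.74 nM–152 uM (activator mode) or from 7.32 nM upwards (inhibitor mode); RT; FI 480/540 nm at 5 and 30 min, then ± cAMP, reread.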

[8] = target: Rap guanine nucleotide exchange factor 3 (Homo sapiens) (UniProt O95398); assay: Counterscreen qHTS for agonist of cAMP-regulated guanine nucleotide exchange factor 3 (EPAC1) (AID 1645889; active = well fitted curve in the direction sought with a large enough effect; an effect the other way counts as inactive or inconclusive; also: nearly all actives have a fitted effect of over 40% in size; also: potency is read from the fitted curve at half-maximal effect)
Procedure, shortened: as §1

[9] = target: N-terminal Xaa-Pro-Lys N-methyltransferase 1 (Homo sapiens) (UniProt Q9BV86); assay: Confirmatory qHTS for Inhibitors of N-terminal methyltransferase 1 (NTMT1): MTaseGlo Assay (AID 1645874; active = well fitted curve in the direction sought with a large enough effect; an effect the other way counts as inactive or inconclusive; also: potency is read from the fitted curve at half-maximal effect; nearly all actives have a fitted effect of over 65% in size)
Chain of N-terminal Xaa-Pro-Lys N-methyltransferase 1 (Homo sapiens) (Q9BV86 whole entry, looked up): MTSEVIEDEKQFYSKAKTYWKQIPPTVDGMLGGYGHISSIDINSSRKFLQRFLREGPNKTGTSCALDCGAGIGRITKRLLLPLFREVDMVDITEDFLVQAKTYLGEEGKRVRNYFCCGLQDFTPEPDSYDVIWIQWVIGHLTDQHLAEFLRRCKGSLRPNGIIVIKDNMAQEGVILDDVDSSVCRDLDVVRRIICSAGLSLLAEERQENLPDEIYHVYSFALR
Procedure, shortened: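 SPKRIA peptide at 1 uM was methylated by 125 nM NTMT1 using 100 uM SAM over 30 min at room temperature, following a 15 min compound preincubation. Product SAH was detected luminescently.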

COc1ccc(Cn2c(SCc3ccc(C(=O)NC4CCCC4)cc3)nc3ccncc32)cc1
Potency [1]: 6.01 µM (active) | Potency [2]: 0.674 µM (active)

COc1ccc(C(C#N)C(C)C)cc1OC (centres undefined)
Potency [1]: inactive | Potency [2]: inactive

NS(=O)(=O)c1ccc(Cc2c(-c3cccc(-c4ccccc4)c3)nn(-c3nc(C(=O)O)cs3)c2C2CC2)cc1
Potency [1]: 21.3 µM (active) | Potency [2]: 23.9 µM (active)

Cc1cccc(Cn2c(SCc3ccc(C(=O)N4CCC(C)CC4)cc3)nc3ccncc32)c1
Potency [1]: 4.77 µM (active) | Potency [2]: 4.77 µM (active)

CCOc1ccc(CNC(=O)Cn2c(=O)c3cccn3c3ccc(F)cc32)cc1
Potency [1]: inactive | Potency [2]: inactive

Cc1cc(OCCCSc2nc(-c3ccc(C(C)(C)C)cc3)nc3cc(=O)[nH]n23)ccc1Cl
Potency [1]: inactive | Potency [2]: 15.1 µM (active) | Potency [3]: 67.5 µM (active) | Potency [4]: inactive | Potency [5]: inactive | outcome [6]: inactive [at 12.7 µM] | Potency [7]: inactive | Potency [8]: inactive

O=C(Nc1cccc(Cl)c1)c1c(NC(=O)C(F)(F)F)sc2c1CCCC2
Potency [1]: 4.46 µM (active) | Potency [2]: 0.354 µM (active) | Potency [9]: 5.4 µM (active) | Potency [3]: 37.9 µM (active) | Potency [4]: inactive | Potency [5]: inactive | Potency [6]: inactive | Potency [7]: inactive

Clc1cccc(-n2ncc3c(NCCCn4ccnc4)ncnc32)c1
Potency [1]: 2.13 µM (active) | Potency [2]: 0.379 µM (active)

CCOc1ccccc1NC(=O)CSc1nc2ccccc2c2nc(CCn3cncc3C)nn12
Potency [1]: 10.7 µM (active) | Potency [2]: 0.952 µM (active)

CC1=C(C(=O)Nc2ccc(CN)cc2)C(c2ccccc2Cl)N=C(Nc2nc3ccccc3o2)N1 (centres undefined)
Potency [1]: 15.1 µM (active) | Potency [2]: 10.7 µM (active)

CC1(C#N)CCN(c2c(C(=O)N3CCN(C(=O)C4CC4)CC3)cnc3c(F)cc(F)cc23)CC1
Potency [1]: inactive | Potency [2]: 12 µM (active)

CCOC(=O)c1cnc2ccc(OC)cc2c1NCCc1ccc(OC)c(OC)c1
Potency [1]: 2.39 µM (active) | Potency [2]: 0.849 µM (active)

O=C(CSc1nc2ccsc2c(=O)n1Cc1ccccc1F)NCc1ccccc1Cl
Potency [1]: 2.68 µM (active) | Potency [2]: 1.51 µM (active)

COc1ccc(CN(C2CCCCC2)[S+](=O)([O-])c2ccc(C)cc2)cc1OC
Potency [1]: inactive | Potency [2]: 3.79 µM (active)

Cc1ccc([S+](=O)([O-])NC2CCC(C)(C)CC2)cc1
Potency [1]: inactive | Potency [2]: 2.13 µM (active)

Cc1cccc(OCCCSc2nc(-c3ccc(C(C)(C)C)cc3)nc3cc(=O)[nH]n23)c1C
Potency [1]: inactive | Potency [2]: 13.5 µM (active) | Potency [3]: 37.9 µM (active) | Potency [4]: inactive | Potency [5]: inactive | Potency [6]: inactive | Potency [7]: inactive | Potency [8]: inactive

Cc1ccc(S(=O)(=O)N2CCc3cc(C(=O)Nc4ccc(C(F)(F)F)cc4)ccc32)cc1
Potency [1]: inactive | Potency [2]: 1.51 µM (active)

Cc1ccc(CSc2nc3ccncc3n2Cc2nc(-c3ccccc3C)oc2C)cc1
Potency [1]: 2.39 µM (active) | Potency [2]: 7.56 µM (active)

Cc1cccn2c(=O)c3cc(C#N)c(=O)n(-c4nnc(SCc5ccc(Cl)cc5)s4)c3nc12
Potency [1]: inactive | Potency [2]: 6.01 µM (active)

Cc1ccc(-n2c(SCc3cccc(F)c3)nc3[nH]ncc3c2=O)cc1C
Potency [1]: 8.49 µM (active) | Potency [2]: 1.51 µM (active)

COc1ccc(CCNC(=O)Cn2nc(C)c3c(C)n(-c4ccc(C)cc4)nc3c2=O)c(OC)c1
Potency [1]: 8.49 µM (active) | Potency [2]: 8.49 µM (active) | Potency [3]: 67.5 µM (active) | Potency [4]: inactive | Potency [5]: inactive | outcome [6]: inactive [at 12.7 µM] | Potency [7]: inactive | Potency [8]: inactive

Cc1ccc([S+](=O)([O-])NC2(c3ccccc3)CCCCC2)cc1
Potency [1]: inactive | Potency [2]: 2.68 µM (active)

CCOC(=O)c1c(NC(=O)c2ccc(S(=O)(=O)N(C)C3CCCCC3)cc2)sc2c1CCN(C(C)C)C2
Potency [1]: 9.52 µM (active) | Potency [3]: inactive | Potency [4]: 89.1 µM (active) | Potency [5]: inactive | Potency [6]: 4.26 µM (active) | Potency [8]: 20 µM (active)
